Molecular target: ZFP62
Experiment: pooled miR-30 sensor sort-seq; sequence = guide strand
Details: shRNA
Further: reference of the scale not given here.

| Sequence | sensor-assay potency score (higher = more potent) |
| --- | --- |
| TAATTTCTTAACAGCATTGGTT | -0.651 |
| TTTATGTTGAACAAGGCGGGAA | 0.133 |
| TTTGCCACAGACATCACACTTG | 0.373 |
| TAGAGCGTGAGATATAGGCTTT | -0.26 |
| TTATATTTGAAGGATTTCCCAC | -0.915 |
| ATACATAAGGTCTCTCTCCGGT | 0.0569 |
| TTTTCTGCTGTAGACTAGGGTA | -0.796 |
| TTCTGCTTGAGAAAAAAGCTTT | -0.449 |
| TTTCTCTCTAGTGTGGACCCTT | -0.0465 |

Molecular target: ZFR2
Experiment: as above
Details: shRNA

| Sequence | sensor-assay potency score (higher = more potent) |
| --- | --- |
| TTCGTCGCTGAACACCTCCTCC | -0.823 |
| TCATCCTCGGTCACCATCTGGA | -0.791 |
| TGTCGCAGTAGTGAAGCTGGAG | -0.148 |
| TGCAGCTTGAAGACCTTCTGGT | 0.0557 |
| TTTCTTCCGGTACTGCAGCCGG | -0.948 |
| TCCGTAGCTGTAACTGTCCTGG | -0.711 |
| TAGCTTGGTGCCGTGTAGGCGG | -0.795 |
| TTAAGGTCGTTGAAACTGCACT | -0.864 |
| TTGGGTCTCGGCAGCTTGCTGG | -0.733 |
| TCTGTCTGGTCTCTCTCGCAGG | -0.775 |
| TATGGTGACCTGCATCCTGGGC | -0.904 |
| TAGTGAAGCTGGAGCTGCCTGG | -0.835 |

Molecular target: ZFR
Experiment: as above
Details: shRNA

| Sequence | sensor-assay potency score (higher = more potent) |
| --- | --- |
| TTACATATGAGTATGAATCCTG | 0.475 |
| TCTTCTTCTCGTCTTCGCCAGT | -1.15 |
| TAGTTTTGTGTAGTAGCTGGGG | 0.0406 |
| TTGTGTGTAACTTAACCACTTT | -0.519 |
| TATAACCATAGTCAGTTGCTGT | -0.854 |
| TTGACATTTCTATCTCCTCGGA | -0.27 |
| TTATATTGAAGTCTGTGTCTTC | 0.707 |
| TTTCTCTACTAGTAACTCCATA | -1.22 |
| TAGAACTTTGTGTATCTGGCGG | -0.255 |
| TATAACAGCAAGCTGTTTGGGT | 0.358 |
| TTTTTCATTACATCACTGCTAG | 0.0706 |
| TTGTGTAGGAGACATAAGCAGG | -0.979 |

Molecular target: ZHX1
Experiment: as above
Details: shRNA

| Sequence | sensor-assay potency score (higher = more potent) |
| --- | --- |
| TTCTTCTTCTCTGTAAACCAAG | -1.18 |
| TTGTATTAGATTCAGAAGCTGA | -0.592 |
| TTATGATGAACTGCAATCCGTT | -0.993 |
| TTTCTCTTTAAACTTTTGGGGA | -0.716 |
| TTAAACTGAACATTTCTTCTAC | 0.706 |
| TTTACTGATAGATATTCCCGAA | -0.468 |
| TTGCTCATTAAGAAACTTGTGC | -0.28 |
